PAFAH2 inh = PAFAH2 enzyme inhibitors, primary screen, biochemical, fluorescence polarization, human; 340,000 tested, 0.99% active; Platelet-activating factor acetylhydrolase 2, cytoplasmic (Homo sapiens), Q99487; recombinant PAFAH2, FP-rhodamine activity probe; inhibition, % at 3.39 µM;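 active = inhibition above the mean over all tested compounds plus 3 SD, cut at about 30% in these data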;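 note: inhibitors block probe labeling of enzyme so polarization drops; 0% = enzyme with DMSO and 100% = wells lacking PAFAH2 protein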
PAFAH1B2 inh = PAFAH1B2 enzyme inhibitors, primary screen, biochemical, fluorescence polarization, human; Platelet-activating factor acetylhydrolase IB subunit alpha2 (Homo sapiens), P68402; recombinant PAFAH1B2, FP-rhodamine activity probe; inhibition, % at 3.39 µM; 340,000 tested, 1.2% active;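 active = inhibition above the mean of all tested compounds plus 3 SD, cut at about 24% in these data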;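 note: 0% = enzyme with DMSO and 100% = wells lacking PAFAH1B2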
Pemphigus Ab inh = inhibitors of pemphigus antibody binding to DSG3, primary screen, biochemical, bead-based, flow cytometry, scFv-GFP. DSG3-coupled beads, scFv-anti-DSG3-GFP binding; active compounds read low. binding (percent of control), % at 10 µM. 310,000 tested, 0.48% active. AID 588358, 2011;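 active = binding more than 3 SD below its plate's average and above zero; inconclusive = below that plate limit but binding exactly zero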;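 note: hits lower antibody fragment binding to DSG3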
PfM18AAP inh-1 = PfM18AAP inhibitors, malaria aminopeptidase, primary screen, biochemical, QFRET, recombinant enzyme; 290,000 tested, 1.2% active; H-Glu-NHMec fluorogenic cleavage; inhibition, % at 7.35 µM; AID 1822, 2009;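 active = inhibition above the campaign mean inhibition over all tested compounds plus 3 SD, cut at about 28% in these data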;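 note: 0% = plate median of test compound wells and 100% = 2 mM ZnCl2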
pPAFAH FP inh = pPAFAH enzyme inhibitors, primary screen, biochemical, fluorescence polarization, human. recombinant pPAFAH, FP-rhodamine probe fluorescence polarization. inhibition, % at 3.39 µM. 330,000 tested, 1.5% active;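 active = inhibition above the mean inhibition across the screen plus 3 SD, cut at about 25% in these data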;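 note: inhibitors block binding of the rhodamine activity-based probe so polarization drops; 0% = enzyme with DMSO and 100% = wells lacking pPAFAH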
PAFAH1B3 FP inh = PAFAH1B3 enzyme inhibitors, primary screen, biochemical, fluorescence polarization, human; AID 492972, 2010; 340,000 tested, 0.28% active; Platelet-activating factor acetylhydrolase IB subunit alpha1 (Homo sapiens), Q15102; inhibition, % at 3.39 µM; recombinant PAFAH1B3, FP-rhodamine probe;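 active = inhibition above the screen-wide average of all tested compounds plus 3 SD, cut at about 25% in these data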;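 note: 0% = enzyme with DMSO only and 100% = wells lacking PAFAH1B3 protein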
PfM18AAP inh-2 = PfM18AAP inhibitors, malaria aminopeptidase, confirmation, biochemical, QFRET, recombinant enzyme, triplicate; shares compounds with PfM18AAP inh-1; H-Glu-NHMec fluorogenic cleavage; inhibition, % at 7.35 µM; 2,400 tested, 28% active;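 active = mean inhibition over replicate wells above the hit cutoff set for the earlier primary screen, cut at about 29% in these data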;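 note: 0% = median of test compound wells and 100% = 2 mM ZnCl2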
CTSL1 counter = cathepsin L1 inhibitors, retest, confirmation, counter-screen for PFM18AAP inhibitor project, biochemical, QFRET, triplicate. shares compounds with PfM18AAP inh-1. purified cathepsin L1, Z-Leu-Arg-MCA fluorescence. 2,400 tested, under 10 active. AID 2178, 2009. inhibition, % at 5.96 µM;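 active = average inhibition across replicates above the hit cutoff set in the earlier primary screen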;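 note: 0% = median of test compound wells and 100% = Z-Phe-Ala-diazomethylketone 1 µM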
Target sequence (P07711 whole entry, looked up): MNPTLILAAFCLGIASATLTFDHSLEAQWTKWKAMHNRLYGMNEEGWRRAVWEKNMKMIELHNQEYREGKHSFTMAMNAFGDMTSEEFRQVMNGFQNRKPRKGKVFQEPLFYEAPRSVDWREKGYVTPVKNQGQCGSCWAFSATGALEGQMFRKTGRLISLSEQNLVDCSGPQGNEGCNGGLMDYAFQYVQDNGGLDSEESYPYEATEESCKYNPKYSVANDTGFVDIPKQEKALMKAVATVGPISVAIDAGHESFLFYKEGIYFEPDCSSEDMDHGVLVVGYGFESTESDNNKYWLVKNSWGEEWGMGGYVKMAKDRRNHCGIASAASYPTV
* hit, by the source's call; ? = inconclusive; . = not tested or not shown. The list is not random: actives were taken first. Their share in the collection is about 3.8%.

SMILES	PAFAH2 inh	PAFAH1B2 inh	Pemphigus Ab inh	PfM18AAP inh-1	pPAFAH FP inh	PAFAH1B3 FP inh	PfM18AAP inh-2	CTSL1 counter
O=C1NC(=O)C([N+](=O)[O-])=C(O)C1=O	.	.	100	.	.	.	.	.
Nc1nncn1C(=O)CCc1ccccc1	2	4	93	72*	2	12	49*	-3
O=C(NNc1ccc(Cl)nn1)c1ccc(Cl)cc1	1	3	111	38*	2	-3	-4	-2
COc1ccc(-n2c(O)c(/C=N/n3cnnc3)c3ccccc3c2=O)cc1	3	4	104	67*	-1	6	74*	5
CC(C)CC1NC(C(=O)O)Cc2c1[nH]c1ccccc21 (configuration not stated)	-3	-5	117	-2	-3	7	.	.
N#CC1C(C#N)N2CCCN2C1c1ccc(Br)cc1 (configuration not stated)	-7	5	114	-19	0	2	.	.
O=C(N/N=C/c1cc(Br)cc(Br)c1O)c1ccncc1	.	.	.	4	6	.	.	.
CCN(CC)C(=O)c1ccc2c(c1)N(Cc1ccccc1)C(=O)CS2=O (configuration not stated)	-2	2	108	54*	3	8	-25	-3
COCCNC(=S)NNc1ccccc1[N+](=O)[O-]	11	1	99	61*	5	-2	61*	3
COc1ccc(C2=CC(=O)C=CC2=O)cc1	.	.	.	56*	.	.	62*	-3
CC(C)CCN1C(=O)c2ccc(C(=O)Nc3ccc(O)cc3C(=O)O)cc2C1=O	11	10	97	-4	10	2	.	.
CCn1c(C)nc2cc(C(=O)N/N=C/c3ccc(O)c(O)c3O)ccc21	8	4	2.7*	47*	.	-3	38*	1
O=C(O)CCCCCN1C(=O)/C(=C/c2cn(-c3ccccc3)nc2-c2cccs2)SC1=S	11	-1	.	.	.	6	.	.
c1cc(SSc2ccncc2)ccn1	7	5	96	62*	-6	5	50*	-1
CCC(=O)OCOc1ccc(/C=C2/CCC(CN(C)C)C2=O)cc1 (configuration not stated)	2	4	106	.	.	-1	.	.
O=C(NCC1CCCO1)C1CCCN(S(=O)(=O)c2ccc(Cl)cc2)C1 (configuration not stated)	1	10	100	4	6	10	.	.
COc1ccc(NC(=S)NNc2ccc([N+](=O)[O-])cc2S(=O)(=O)Nc2ccc(C)cc2C)cc1	2	7	102	39*	9	7	32*	2
NC(=O)c1ccc(N2CCN(c3ccc(O)cc3)CC2)c([N+](=O)[O-])c1	0	-8	92	50*	16	3	6	2
Cc1cc(NC(=O)CSCC(=O)N(c2ccc(F)cc2)C(C(=O)NC2CCCCC2)c2ccc(O)c(O)c2)no1 (configuration not stated)	-2	0	105	68*	7	3	52*	1
COc1ccccc1N1C(=O)C=C(Sc2nc(C)cc(C)n2)C1=O	.	.	96	35*	-3	.	-322	-2
O=C(COc1ccc2c(c1)OCO2)Nc1nnc(Cc2ccccc2)s1	-6	2	.	38*	-4	5	-18	-5
Cc1ccc(-n2c(C)cc(=O)cc2C)c(C)c1	4	2	102	1	5	0	.	.

Screening data (PubChem)
